Data on 53 molecules can be found in ChEMBL document CHEMBL3988442, “University of Dundee, Small-Polar-MMV Screening Library” (2021).

The campaign covered roughly 48,000 compounds. About 13,000 (27%) showed an effect of 50% or more. This is one part of the list.

The test concerns Wolbachia pipientis. The test can be described thus: Anti-Wolbachia Cell-Based Screen. Also noted: scale not given: in the data most compounds retested in dose-response had high values. The following applies: 5 µM. The test is classed as functional.
On to `CCNC(=O)[C@@H]1C[C@H](N)CN1Cc1ccc2cccc(Cl)c2n1`, for which the “Percent Effect” value is given as 33.76%.
As for `CCc1nc(CN2CCCC(NCc3ncc(C(C)(C)C)o3)C2)no1` (stereo not drawn), the figure is 9.361%.
Turning to `Cc1nc(C)c(C(=O)N2CCc3c(C)cccc32)o1`, the “Percent Effect” value is on record as -0.835%.
As for `CSCCc1ccc(NC(=O)NC(C)Cn2cncn2)cc1` (stereo not drawn), the figure is -13.08%.
Take `N#Cc1ccc(OCCCN2CCOC(Cn3cncn3)C2)cc1` (stereo not drawn): the “Percent Effect” value was determined as 94.1%.
For the molecule `CC(=O)Nc1ccc(Oc2cccc(CN3CCCC3)c2)cc1`, the “Percent Effect” value was -8.686%.
As for `O=C(NCC(Cc1cccc(F)c1)N1CCCC1=O)c1cnccn1` (stereo not drawn), the figure is -11.28%; as for `Cc1cc(=O)n2nc(Oc3ccc(F)c(F)c3)sc2n1`, 78.71%.
On to `O=C(Cc1ccccc1F)NCCN1CCOCC1`, for which the “Percent Effect” value was 3.995%.
As to `COc1ncccc1C(=O)N1CCC(CNC(C)=O)CC1`, the “Percent Effect” value is on record as -0.8543%.
As for `Cc1cc(CC(C)Nc2ncnc3cccc(F)c23)[nH]n1` (stereo not drawn), the figure is -16.45%; as for `COc1ccc2c(c1)CCCN2C(=O)CN1CCOC(CN(C)C)C1` (stereo not drawn), 3.019%.
With `COCCCNc1nc(CNC(C)=O)cc(-c2ccco2)n1` the figure was 96.87%; with `CC(=O)N1CCC(C)(c2cc(C(=O)NCC(C)(C)C)nc(C)n2)CC1`, 109.7%.
On to `O=C(C1CCCO1)N1CCCn2c(nnc2Cn2cccn2)C1` (stereo not drawn), for which the “Percent Effect” value is -13.04%.
As for `c1cnnc(N2CCCC2CNCc2nnc(C3CC3)o2)c1` (stereo not drawn), the figure is -1.218%; as for `Cc1ccc(CN2CCOC3(CCN(CC4CCOC4)CC3)C2)cc1.O=C(O)C(F)(F)F.O=C(O)C(F)(F)F` (stereo not drawn), 104.9%; as for `Cn1ccc(NC(=O)CN2C[C@H]3CC[C@@H]2CN(S(C)(=O)=O)C3)n1`, 4.015%.
As for `CC(NC(N)=O)C(=O)NCc1ccnc(Oc2ccc(F)cc2)c1` (stereo not drawn), the figure is -14.04%.
As for `CCN(CC)C(=O)CN1CCCC1c1nc(C)c2c(n1)N(C)C(=O)CC2` (stereo not drawn), the figure is 125.7%; as for `Cc1oc(C)c(C(=O)Nc2ccccn2)c1C`, 13.13%.
As to `Cc1cc(C(=O)NC2CCc3nc(C)cn3C2)[nH]n1` (stereo not drawn), the “Percent Effect” value is -4.172%.
Consider `Cc1nc(CNCc2cccc(OC34CCCN(CC3)C4)c2)n[nH]1` (stereo not drawn), for which the “Percent Effect” value is 113.3%.
With `CC(Cc1cccnc1)Nc1ncnc2cccc(F)c12` (stereo not drawn) the figure was -13.17%; with `CC(=O)NCCc1cc(N2CCN(C(C)=O)CC2)nc(C2CC2)n1`, -7.517%; with `Cc1nc(C2(O)CCCNCC2)sc1CCOc1ccc(Cl)cc1.Cl` (stereo not drawn), -4.713%.
As for `Cc1cc(CNC(=O)CCN2CCN(c3ccccn3)CC2)c(C)o1`, the figure is -14.14%; as for `O=C(CC1Cn2ncnc2NC1=O)Nc1ccccc1` (stereo not drawn), 119.2%.
As for `O=C1COc2ccc(S(=O)(=O)NCc3ccccc3)c3c2N1CCC3`, the figure is -7.83%; as for `C=C(C)CN(CC)Cc1nc(C)no1`, 10.24%.
Turning to `Cc1ccc(NC(=O)N2CCCC2)c(OCC2CCCO2)c1` (stereo not drawn), the “Percent Effect” value is reported as 97.39%.
With `Cc1ccc2c(c1)OCCCC2NCc1nccn1Cc1ccccc1` (stereo not drawn) the figure was -22%.
As for `CC(C)(C)c1ccn(C2(C(=O)O)CCN(c3nccc(N)n3)CC2)n1`, the figure is -5.25%; as for `CN1CCN(C2CCN(C(C(N)=O)c3ccccc3)CC2)C1=O` (stereo not drawn), -3.145%.
As for `CCc1noc(CS(=O)(=O)C/C=C/c2ccccc2)n1`, the figure is -3.698%; as for `Cc1ccsc1CN1CCc2c(nc(N3CCCCC3C)[nH]c2=O)C1` (stereo not drawn), 117.5%; as for `CC(C)=CCN1CCOC(Cn2cccn2)C1` (stereo not drawn), 136%.
On to `Nc1nc(N2CCCCCC2)ncc1C(=O)NCc1ccc(F)c(Cl)c1`, for which the “Percent Effect” value is on record as 114.6%.
With `Cc1ccccc1C(C)NC(=O)Cc1c(C)nc2cc(=O)[nH]n2c1C` (stereo not drawn) the figure was -0.7333%; with `CCN(C)S(=O)(=O)NC(C)c1cnc(N(C)C2CCCCC2)nc1C` (stereo not drawn), -0.2104%; with `O=C([C@H]1CN(Cc2nccs2)C[C@H]2OCC[C@@H]12)N1CCCC1`, -16.26%.
For `COCc1ncn(Cc2nc(-c3ccc(OC)cc3F)oc2C)n1`, the “Percent Effect” value is given as -0.9498%.
With `Cc1cc(C)n(C2CN(CCC(N)=O)C2)n1` the figure was 109.9%; with `CC(C)CNC(=O)[C@H]1CCS(=O)(=O)[C@@H]2CN(c3ncccn3)C[C@H]12`, 91.22%; with `CN(CC(=O)NCc1ccccn1)CC1CCCN1c1cccnn1` (stereo not drawn), -6.159%.
With `CCC1c2ccsc2CCN1C(=O)NCc1cc[nH]n1` (stereo not drawn) the figure was 5.553%; with `O=C(Cc1cccc(F)c1)NCCNCc1ccc2c(c1)CCO2`, -2.552%.
As for `Cc1cncnc1C1CCN(CC2CC2)CC1`, the figure is 99.03%; as for `O=C(NC1CCCN(CCCc2ccccc2)C1)c1ccncc1` (stereo not drawn), 84.08%.
As for `COCCN1CC(=O)c2sc(NC(C)C)nc2C1`, the “Percent Effect” value came out at 130.5%.
With `O=C1CCCc2occ(C(=O)N3CCCC(O)(CO)C3)c21` (stereo not drawn) the figure was -7.191%; with `CC(C)N(C)Cc1cn2c(n1)CN(Cc1ccsc1)CC2.O=C(O)C(F)(F)F.O=C(O)C(F)(F)F`, 6.195%.
As for `COc1ccc(SC(C)C(=O)N2CCC(O)CC2)cc1` (stereo not drawn), the figure is 1.982%.
